Compound activity from PubChem BioAssay.
In the library only some 0.95% were active in any assay of this set; here they are far more common.
A488 fluor: qHTS Assay for Spectroscopic Profiling in A488 Spectral Region | AID 591, 2007 | compound autofluorescence, A488 spectral region, dye equivalency; Compound Type: qHTS ECL - MLSMR | max dye equivalency, M | 59,000 tested, 0.1% active
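Spectroscopic profiling in the A488 region: compounds in pH 8.0 Tris (100 mM), 15 min RT, CCD imaging with 480 nm excitation and 540 nm emission; responses normalized against A488 dye standards.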
Rhodamine autofl: qHTS Assay for Spectroscopic Profiling in Rhodamine Spectral Region; Rhodamine-region fluorescence, 547/598 nm, Tris buffer; stronger effect = higher value; max dye-equivalent concentration, M; 59,000 tested, 0.05% active; in the data active means max dye-equivalent concentration above about 11 nM; inconclusive means between about 1.1 nM and that limit
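A six-point rhodamine series on each plate calibrates the signal. Compounds sit in 100 mM Tris (pH 8.0) for 15 min at ambient temperature before imaging through 547 nm/598 nm filters.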
Texas Red fluor: qHTS Assay for Spectroscopic Profiling in Texas Red Spectral Region | Compound fluorescence, Texas Red channel, 547/618 nm; stronger effect = higher value | max dye-equivalent concentration, M | 59,000 tested, 0.06% active | AID 587, 2007; in the data active means max dye-equivalent concentration above about 10 nM; inconclusive means between about 1.1 nM and that limit
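Texas Red-region profiling: compounds in 100 mM Tris pH 8.0 were read at 547/618 nm after 15 min at room temperature. Intensities were normalized against a six-point Texas Red standard series to give dye-equivalent concentration.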
A647 autofl: qHTS Assay for Spectroscopic Profiling in A647 Spectral Region | max dye-equivalent concentration, M | 59,000 tested, under 10 active | Compound fluorescence, A647 channel (570/671 nm), Tris buffer | AID 592, 2007
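Tris 100 mM pH 8.0; cpd + A647 stds pin-transferred; 15 min RT; CCD imager, ex 570/em 671. Output = A647-equivalent conc. per cpd conc.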
Fluorescein autfl: qHTS Assay for Spectroscopic Profiling in Fluorescein Spectral Region | 59,000 tested, 0.91% active | max fluorescein-equivalent concentration, M | Compound autofluorescence, 480/540 nm, fluorescein-equivalent; stronger effect = higher value; in the data active means max fluorescein-equivalent concentration above about 10 nM; inconclusive means between about 1.1 nM and that limit
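Read-out is intrinsic compound fluorescence at 480/540 nm (excitation/emission), expressed as dye-equivalent concentration using a fluorescein standard series run on every plate. Compounds sat 15 min at room temperature in 100 mM Tris, pH 8.0.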
Resorufin fluor: qHTS Assay for Spectroscopic Profiling in Resorufin Spectral Region; max dye-equivalent concentration, M; 59,000 tested, 0.04% active; Compound fluorescence, resorufin region 547/598 nm, buffer; stronger effect = higher value
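Intrinsic fluorescence profiled in the resorufin window (ex 547 nm, em 598 nm) after 15 min at room temperature in pH 8.0 Tris buffer (100 mM); responses normalized against a six-point resorufin standard series as dye-equivalent concentration.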
Each line names hits and unclear results; the compound was inactive in the other large screens; ! = not active in a repeat. Unless noted, how the calls were made is not given here.

Nc1c(C(=O)NCCN2CCOCC2)c2nc3ccccc3nc2n1Cc1ccco1	Fluorescein autfl 1.87e-08M
CC(C)(C)OC(=O)c1c(N)n(Cc2ccco2)c2nc3ccccc3nc12	Fluorescein autfl 2.84e-08M
Nc1c(C(=O)NCCc2ccccc2)c2nc3ccccc3nc2n1CCN1CCOCC1	Fluorescein autfl inconclusive
O=c1ccc2cc(O[C@@H]3O[C@@H](CO)[C@@H](O)[C@@H](O)[C@H]3O)c(O)cc2o1	none
CC[C@H]1CN2CC[C@@H]1C[C@@H]2[C@H](O)c1ccnc2ccccc12	none
CC(C)C[C@H]1C(=O)N2CCC[C@@H]2[C@]2(O)O[C@](NC(=O)[C@H]3C=C4c5cccc6[nH]cc(c56)C[C@H]4N(C)C3)(C(C)C)C(=O)N12	Fluorescein autfl 1.34e-08M
COCCNC(=O)c1c(NC(=O)c2ccco2)n(Cc2ccccc2)c2nc3ccccc3nc12	Fluorescein autfl 1.08e-08M
O=C1C[C@H]2OCCC=C3CN4CC[C@@]56c7ccccc7N1[C@@H]5[C@H]2[C@H]3C[C@@H]46	none
CCN(CC)c1ccc(N=Cc2c(O)n(CCC3=CCCCC3)c(=O)[nH]c2=O)cc1	A488 fluor inconclusive, Fluorescein autfl 9.26e-08M
O=c1[nH]c(=O)n(-c2ccc(F)cc2)c(O)c1C=Nc1ccccc1N1CCCC1	A488 fluor inconclusive, Fluorescein autfl 3.96e-08M
COc1cc2ccccc2c2cc([N+](=O)[O-])oc12	A488 fluor inconclusive, Fluorescein autfl 3.99e-08M
CC[C@H](CO)NC(=O)[C@@H]1C=C2c3cccc4c3c(cn4C)C[C@@H]2N(C)C1	Fluorescein autfl 1.5e-08M
C=CCn1c(O)c(C=Nc2ccc(N(CC)CC)cc2)c(=O)[nH]c1=O	Fluorescein autfl 1.41e-08M
CN1CCN(c2ccc([N+](=O)[O-])c3[nH]o[n+](=O)c23)CC1	A488 fluor inconclusive, Rhodamine autofl inconclusive, Fluorescein autfl 1.31e-07M
CC(C)C[C@H]1C(=O)N2CCC[C@@H]2[C@@]2(O)O[C@](NC(=O)[C@@H]3C=C4c5cccc6[nH]cc(c56)C[C@@H]4N(C)C3)(C(C)C)C(=O)N12	A488 fluor inconclusive, Fluorescein autfl 4.88e-08M
Cc1ccc(-n2c(O)c(C=Nc3ccccc3N)c(=O)[nH]c2=O)cc1C	Fluorescein autfl inconclusive
NC(N)=Nc1ccc2[nH]c3c(c2c1)C[C@]1(O)[C@@H]2Cc4ccc(O)c5c4[C@]1(CCN2CC1CC1)[C@H]3O5	Fluorescein autfl inconclusive
CC(C)[C@@]1(NC(=O)[C@@H]2C[C@H]3c4cccc5[nH]cc(c45)C[C@@H]3N(C)C2)O[C@]2(O)[C@H]3CCCN3C(=O)[C@H](Cc3ccccc3)N2C1=O	Texas Red fluor inconclusive
c1ccc2c(c1)[nH]c1cnccc12	Fluorescein autfl inconclusive
O=C(O)[C@@H](O)[C@@H](O)[C@@H]1[O][Sb][O][C@@H]1CO	none
Cc1c2ccncc2c(C)c2c1[nH]c1ccccc12	Fluorescein autfl 1.1e-08M!
CCOC(=O)c1c(N)n(CCN2CCCCC2)c2nc3ccccc3nc12	none
CSC([N-]/N=C/c1cccc(C)n1)=[S]=[Cu].CS[C@H]([S-])[N-]/N=C/c1cccc(C)n1	none
CN(C)c1ccc(N=Cc2c(O)n(CCC3=CCCCC3)c(=O)[nH]c2=O)cc1	Texas Red fluor inconclusive, Fluorescein autfl 1.35e-08M
CC(C)n1cc2c3c(cccc31)[C@@H]1C[C@H](C(=O)O[C@@H](C)[C@H](C)O)CN(C)[C@H]1C2	Fluorescein autfl 1.07e-08M
C=CCN1CCc2cccc3c2[C@@H]1Cc1ccc(O)c(O)c1-3	Fluorescein autfl inconclusive
C=CCn1c(O)c(C=NCCN(C)C)c(=O)[nH]c1=O	Fluorescein autfl inconclusive
CCN(CC)C(=O)N[C@H]1C=C2c3cccc4[nH]cc(c34)C[C@@H]2N(C)C1	A488 fluor inconclusive, Texas Red fluor inconclusive, Fluorescein autfl 4.97e-08M
CN1C(=O)C(Cc2c[nH]c3ccccc23)C(=O)N(C)C1=O	A488 fluor inconclusive, Rhodamine autofl 1.38e-08M, Texas Red fluor inconclusive, Fluorescein autfl 3.36e-08M, Resorufin fluor 1.03e-08M
